Most compounds without a hit are left out; they make up all but 6.1% or so of the library.
RORgamma inh – blocks mouse ROR gamma transcriptional activity; P51450; Drosophila S2 Gal4-RORgamma UAS-luciferase reporter, 20 h; Potency, µM (highest dose often 53.6 µM), usual class: inhibitors; 310,000 tested, 5.4% active; AID 2551; note: nearly all actives have a fitted effect of over 60% in size
Target sequence (P51450 whole entry, looked up, the tested form may be a part): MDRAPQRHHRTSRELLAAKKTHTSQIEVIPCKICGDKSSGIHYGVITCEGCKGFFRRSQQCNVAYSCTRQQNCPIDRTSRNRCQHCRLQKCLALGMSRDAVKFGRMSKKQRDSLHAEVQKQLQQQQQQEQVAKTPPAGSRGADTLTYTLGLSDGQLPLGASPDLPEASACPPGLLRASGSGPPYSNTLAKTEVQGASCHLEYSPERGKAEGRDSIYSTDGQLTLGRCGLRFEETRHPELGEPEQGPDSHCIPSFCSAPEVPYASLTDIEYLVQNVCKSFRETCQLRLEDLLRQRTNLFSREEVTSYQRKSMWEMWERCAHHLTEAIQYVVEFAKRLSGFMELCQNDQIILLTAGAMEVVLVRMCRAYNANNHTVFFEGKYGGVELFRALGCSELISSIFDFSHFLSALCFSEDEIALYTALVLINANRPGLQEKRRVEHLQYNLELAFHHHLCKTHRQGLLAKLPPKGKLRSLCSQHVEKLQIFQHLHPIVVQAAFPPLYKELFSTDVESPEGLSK
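Drosophila S2 cells stably expressing Gal4-DBD/mouse RORγ fusion under metallothionein promoter plus UAS-luciferase; compound 1 h, then 700 uM CuSO4 induction for 20 h at ambient temperature; inhibition read as reduced luminescence.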
S2 tox – reduces viability in counter-screen for ATXN expression inhibitors | AID 651635 | S2 cells (HEK-293 line with an ATXN2-luciferase reporter) viability, CellTiter-Fluor protease fluorescence, 24 h | 400,000 tested, 0.49% active | Potency, µM (titrated, usually from 56.7 µM), hits mostly cytotoxic; note: nearly all actives have a fitted effect of over 40% in size
HepG2 tox – kills HepG2 cells in TGF-b inhibitor counter-screen; HepG2 CAGA-GFP viability, ATP luminescence, 18 h; Potency, µM (titrated, usually from 46.1 µM), hits mostly cytotoxic; 410,000 tested, 0.76% active; AID 588856
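CellTiter-Glo luminescence gave cytotoxicity after 18 hours at 37 degrees C. The cells were HepG2 CAGA-GFP in 1% FBS DMEM, stimulated with 500 pg/mL TGF-beta after compound addition. %Activity was normalised to no-cell wells (complete cell-killing) and DMSO (no toxicity), and curves were fitted and classified.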
ATXN2 expr inh – reduces ATXN2 reporter expression in HEK-293 cells | AID 1745845 | HEK-293 ATXN2-luciferase reporter, luminescence, 24 h | Potency, µM (titrated, usually from 57 µM), actives largely listed as inhibitors | 360,000 tested, 0.72% active; note: nearly all actives have a fitted effect of over 55% in size
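ATXN2-luciferase reporter cells (luciferase flanked by upstream and downstream ATXN2 gene portions) were treated 24 h at 37 °C with compounds at up to 57 uM. SteadyGlo luminescence gave expression; GF-AFC fluorescence gave viability.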
Gal4-VP16 FLuc – inhibits Gal4-VP16 luciferase reporter, ROR gamma counter-screen | Drosophila S2 Gal4-VP16 UAS-luciferase, luminescence, 20 h | 310,000 tested, 3.5% active | Potency, µM (highest dose often 53.6 µM), actives largely listed as inhibitors;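 note: Gal4-VP16 expression switched on by copper sulfate through the metallothionein promoter; nearly all actives have a fitted effect of over 50% in size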
TGFb SMAD3 inh – TGF-b pathway inhibition. HepG2 CAGA-GFP TGF-b/SMAD3 reporter, GFP fluorescence, 18 h; TGF-beta stimulated, 500 pg/mL final. Potency, µM (doses to about 46.1 µM), hits mostly inhibitors. 410,000 tested, 1.2% active. AID 588855; note: nearly all actives have a fitted effect of over 65% in size
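Cell-based qHTS in HEPG2 carrying a CAGA-GFP Smad reporter; compounds added before 500 pg/mL final TGF-beta, 18 h incubation at 37 degrees C, GFP fluorescence quantified per cell by imaging cytometry.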
Hits are given with their value; i = inactive; ? = inconclusive; nt = no result given; ! = a repeat was not active; [ ] = another dose, or the depositor's remark. Calls come from the whole dose curve; as a rule, active = well fitted curve in the direction sought with a large enough effect; inconclusive = small, poorly fitted or top-dose-only effect, or another doubt; inactive = no such curve, though single readings can be large; an effect the other way counts as inactive or inconclusive.

SMILES	RORgamma inh	S2 tox	HepG2 tox	ATXN2 expr inh	Gal4-VP16 FLuc	TGFb SMAD3 inh
N#C/C(=N/Nc1ccccc1[N+](=O)[O-])C(N)=S	i	i	i	i	i	?
Cc1cc2nc(-c3cc(NC(=O)c4cc5ccccc5o4)ccc3Cl)oc2cc1C	nt	i	i	i	nt	i
CCOc1ccc(NC(=O)C2(c3ccc(OC)c(OC)c3)CCCC2)cc1	i	i	i	i	i	i
O=C(CSc1nnc(-c2ccccc2)n1-c1ccc(Cl)cc1)NNC(=S)Nc1ccccc1	?	i	i	i	?	i
CC(C)n1cnc2c(NCCCCCCNC(=O)OC(C)(C)C)nc(NCCO)nc21	nt	nt	nt	14µM	nt	nt
C=CCC(Nc1ccccc1)C12C=CC(O1)C(C(=O)OC)=C2C(=O)OC (configuration not stated)	5.62µM	nt	14.1µM	?	6.31µM	?
Cc1ccc(C2CC2c2n[nH]c(=S)n2-c2cccc(Cl)c2)cc1 (configuration not stated)	2.5µM	i	i	i	7.1µM	?
CC[C@H](C)[C@H](NC(=O)[C@H](CCC(=O)O)NC(=O)[C@@H](N)CO)C(=O)N[C@@H](CCC(N)=O)C(=O)N[C@@H](CC(C)C)C(=O)N[C@@H](CCSC)C(=O)N[C@@H](Cc1cnc[nH]1)C(=O)N[C@@H](CC(N)=O)C(=O)N[C@@H](CC(C)C)C(=O)NCC(=O)N[C@@H](CCCCN)C(=O)N[C@@H](Cc1cnc[nH]1)C(=O)N[C@@H](CC(C)C)C(=O)N[C@@H](C)C(=O)N[C@@H](CO)C(=O)N[C@H](C(=O)N[C@@H](CCC(=O)O)C(=O)N[C@@H](CCCNC(=N)N)C(=O)N[C@@H](CCSC)C(=O)N[C@@H](CCC(N)=O)C(=O)N[C@@H](Cc1c[nH]c2ccccc12)C(=O)N[C@@H](CC(C)C)C(=O)N[C@@H](CCCNC(=N)N)C(=O)N[C@@H](CCCCN)C(=O)N[C@@H](CCCCN)C(=O)N[C@@H](CC(C)C)C(=O)N[C@@H](CCC(N)=O)C(=O)N[C@@H](CC(=O)O)C(=O)N[C@H](C(=O)N[C@@H](Cc1cnc[nH]1)C(=O)N[C@@H](CC(N)=O)C(=O)N[C@@H](Cc1ccccc1)C(=O)O)C(C)C)C(C)C	i	nt	nt	nt	i	nt
COc1ccc(CCNC(=O)c2ccc(Cn3c(=O)c4ccccc4n(Cc4ccc(F)cc4Cl)c3=O)cc2)cc1OC	nt	i	i	i	nt	i
CC[n+]1c(C=C2C=C(C)OC(C)=C2)sc2ccccc21	?	?	i	11µM	10µM	i
O=C(Oc1ccc(Cl)c2cccnc12)C12CC3CC(CC(C3)C1)C2	2.24µM	i	i	i	3.16µM	?
CCOc1cc(NC(=S)NCC2CCCO2)c(OCC)cc1NC(=O)c1ccccc1C (configuration not stated)	10µM	i	i	i	?	i
O=[N+]([O-])c1cc(O)c2ncccc2c1	0.89µM	?	4µM	5µM	i	5µM
O=C1NC(c2ccc(Br)cc2)=N/C1=C/c1ccco1	?	i	i	i	?	i
COCCCN(C(=S)Nc1cc(Cl)cc(Cl)c1)C(C)c1ccccn1 (configuration not stated)	7.08µM	i	15.8µM	nt	?	?
O=C(/C=C/c1ccccc1)c1ccc(O)cc1	11µM	nt	nt	nt	?	nt
C=CCC(C)(O)c1ccc(OC)cc1 (configuration not stated)	i	nt	nt	nt	i	nt
COc1cc2c3nnc(-c4ccc(F)cc4)c-3cn(Cc3ccc(F)cc3)c2cc1OC	?	i	i	?	i	i
Cc1cc(C(=O)NNC(=S)Nc2cccc(C(F)(F)F)c2)nn1C	16µM	i	i	i	11µM	i
CC1=C(C(=O)Nc2ccccc2)C(c2ccc(O)cc2)n2nc(-c3ccc(Cl)cc3)nc2N1 (configuration not stated)	nt	28.2µM	i	i	nt	?
CCc1ccc(Nc2n[n+](-c3ccccc3)c(/C=C/c3ccccc3)s2)cc1	?	nt	nt	nt	i	nt
CN(C)[C@@H]1C(=O)C(C(N)=O)=C(O)[C@@]2(O)C(=O)C3=C(O)c4c(O)cccc4C[C@H]3C[C@@H]12	nt	i	nt	i	nt	nt
CC(C)(C)c1ccc(C(=O)Nc2ccc(O)c3c(=O)cc(-c4cccc(Cl)c4)oc23)cc1	i	i	i	i	i	i
C=CCN(C(=O)CSc1nc2c(sc3ccccc32)c(=O)n1CCN(CC)CC)c1ccccc1	?	?	i	?	?	18µM
O=C(C(Br)=Cc1ccccc1)c1ccccc1	nt	?	i	20µM	nt	10µM
SMILES	RORgamma inh	S2 tox	HepG2 tox	ATXN2 expr inh	Gal4-VP16 FLuc	TGFb SMAD3 inh
CNCc1ccccc1Sc1cccc2ccccc12	?	i	i	i	?	?
COc1ccc(C(=O)Cn2c(C)nc([N+](=O)[O-])c2Br)cc1	i	?	i	?	?	?
CCCCNC(=O)C[C@@H]1C[C@@]2(C(=O)OC)CCCCC=C2N(Cc2ccc(Cl)cc2Cl)C1=O	nt	32µM	nt	?	nt	nt
O=C(O)c1cccc(S(=O)(=O)Nc2cccc(S(=O)(=O)Nc3ccc(Br)cc3)c2)c1	nt	?	i	i	nt	i
CCCC(=O)NC(=S)Nc1ccccc1OC	10µM	i	i	i	?	i
COc1cc(/C=C(\C#N)c2nc3ccccc3s2)ccc1OCC(=O)Nc1ccccc1	0.13µM	nt	i	?	i	i
CCCCOc1cccc(C(=O)N(Cc2ccc(N(C)C)cc2)C2CCS(=O)(=O)C2)c1 (configuration not stated)	nt	i	i	i	nt	i
COc1ccc(S(=O)(=O)N2CCN(C(=O)CSC(=S)N3CCCC3)CC2)cc1	nt	i	15.8µM	nt	nt	?
CCCCn1c(NCc2cc(Cl)ccc2O)nc2ccccc21	nt	i	i	i	nt	i
COCCCNC(=S)Nc1cc(C)c(C)cc1C	7.1µM	i	i	i	35µM	i
C=CCC[C@H](Cc1ccc(F)cc1)C(=O)O[C@H](CNC(=O)[C@@H](CC=C)CC(=O)N(CCO)Cc1ccccc1)c1ccccc1	nt	22µM	i	?	nt	?
Fc1ccc2[nH]c3c(NCc4ccccc4)ncnc3c2c1	?	i	i	?	5.62µM	?
COc1cc2c(cc1C1NC(=S)NC(C)=C1C(N)=O)CCCC2 (configuration not stated)	2.82µM	i	i	i	i	i
CN(C)CCN1C(=O)C(=O)/C(=C(/O)c2ccc(S(=O)(=O)N3CCOCC3)cc2)C1c1ccccc1 (configuration not stated)	i	i	i	i	i	i
CCOC(=O)Nc1ccc(C(=O)/C=C/c2ccccc2)cc1	7.1µM	?	i	i	?	?
O=C(C1CCN(c2ncnc3c2sc2cccc(F)c23)CC1)N1CCOCC1	i	?	i	?	i	?
CC1(C)NC(=O)N(c2ccc([N+](=O)[O-])c(C(F)(F)F)c2)C1=O	?	i	i	?	15.8µM!	i
Cc1ccc(O)c(C(CC(=O)NCC2(c3ccccc3)CCCC2)c2ccccc2)c1 (configuration not stated)	nt	nt	i	nt	nt	nt
Cn1nnnc1Sc1ncnc2scc(-c3ccccc3Cl)c12	nt	?	i	20µM	nt	?
CC(C)(C)NC(=S)NC(C)(C)C	11.2µM	i	i	i	?	i
COC(=O)c1cc2ccccc2oc1=O	i	i	i	i	i	?
Cc1cccc(C(=O)n2nc(-c3ccco3)nc2NCc2ccccc2)c1	nt	?	i	i	nt	i
CCC(=O)OCCNc1cc(Sc2nc3ccccc3s2)c2nonc2c1[N+](=O)[O-]	i	8.91µM	12.6µM	6.31µM	4.47µM	7.94µM
CCCOCc1ccc(O)c2ncccc12	1.3µM	i	i	?	3.5µM	?
COc1ccc(OC)c(NC(=O)CSC2=Nc3ccccc3C3=NC(CCC(=O)NCCc4ccccc4)C(=O)N23)c1 (configuration not stated)	nt	nt	i	nt	nt	i
COc1cc(NC(C)CCCN)c2ncccc2c1 (configuration not stated)	i	13µM!	i	?	i	?

Screens (PubChem)
